# Assay results reported in PubChem BioAssay (NCI).
# About 83,000 compounds went through this panel and 20% of them were active in at least one assay; those are over-represented in the sample as a whole.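 Single-dose data. Exposure time 48 hours. Values below 10 considered active.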 Values without a mark were called inactive. Active and inactive are the calls of the source.
# System: MCF7 breast
# Assay: NCI-60 one-dose screen, 48 h (100 = growth as untreated, 0 = no growth, -100 = all killed)
# Conditions: 10 µM unless noted
# Method: Growth inhibition of the MCF7 human tumor cell line is measured as a screen for anti-cancer activity. Cells are grown in 96 well plates and exposed to the test compound for 48 hours. Compounds are tested at a single concentration, which is 10^-5 M for most compounds. The reported endpoint is percent growth (GI% or GIPRCNT), where numbers from 0 - 100% represent growth inhibition, and numbers from -100% - 0 represent cell death. For example, a value of 40 represents 60% growth inhibition. A value of 0 means no net growth occurred over the course of the experiment. A value of -40 indicates 40% of cells at the beginning of the experiment died by the end of the experiment. A value of -100 means all cells are dead at the end of the experiment.
# NCI-60 Human Tumor Cell Lines Screen was performed using the standard one-dose NCI protocol, which is described in more detail at https://dtp.cancer.gov/discovery_development/nci-60/default.htm.
# Compounds with GIPRCNT values below 10 were considered active. Activity score was based on GIPRCNT using the following formula: […]
# Score is 0 for GIPRCNT values of 100 or above, 50 for GIPRCNT values of 0, and 100 for GIPRCNT values of -100.
row,Structure (SMILES),growth
1,COc1cc(-c2nc(-c3ccccc3)c(-c3ccccc3)[nH]2)cc(OC)c1O,-85.8% (active)
2,CN(C)c1ccc(-c2ccc(-c3ccc(C(=N)N)c(F)c3)s2)cc1,-69.7% (active)
3,C/C(=N\Nc1ccc2ccccc2n1)c1ccccn1,8.28% (active)
4,Cn1cc(-c2csc(-c3c[nH]c4ccc(F)cc34)n2)c2cccnc21,19.3%
5,Cn1cc(-c2nc(-c3c[nH]c4ncccc34)cs2)c2cc(F)ccc21,7.84% (active)
6,COC(=O)[C@]12CC[C@@H](C(=O)/C=C/c3cccnc3)[C@@H]1[C@H]1CC[C@@H]3[C@@]4(C)C/C(=C/c5cccnc5)C(=O)C(C)(C)[C@@H]4CC[C@@]3(C)[C@]1(C)CC2,-54.2% (active)
7,c1cnc2[nH]cc(-c3csc(-c4cn(CCCN5CCCCC5)c5ccccc45)n3)c2c1,22.2%
8,CCC(c1ccc(OC)cc1)C(CC)c1ccc(O)c(CN2CCCCC2)c1 (stereo not given),63%
9,COc1cnc2c(c1)C(=O)c1c-2n(CCCN2CCN(CCO)CC2)c(=O)c2cc([N+](=O)[O-])ccc12,-6.37% (active)
10,CCC(CC)C(=O)OC(C)COc1ccc(C(C)(C)C)cc1 (stereo not given),101%
11,CN(C)c1ccc(N)c2ccccc12,-70.1% (active)
12,COC(c1ccccc1)(c1ccccc1)c1ccccc1,115%
13,Cc1ccc(C)c2c1CCC2C(C)C (stereo not given),107%
14,O=C1CCC/C=C\C[C@H]2C=C(Cl)C(=O)/C2=C/C[C@H](CCCCC(F)(F)F)OC(=O)CCC/C=C\C[C@H]2C=C(Cl)C(=O)/C2=C/C[C@H](CCCCC(F)(F)F)O1,-38.9% [7.5 µM] (active)
15,COc1cnc2c(c1)C(=O)c1c-2n(CCCNC2=NCCS2)c(=O)c2cc([N+](=O)[O-])ccc12,-51.3% (active)
16,C[C@H]1[C@H]2C3=CC[C@@H]4[C@@]5(C)C/C(=C/c6ccco6)C(=O)C(C)(C)[C@@H]5CC[C@@]4(C)[C@]3(C)CC[C@@]2(C(=O)N2CCOCC2)CC[C@@H]1C,39.4%
17,Cc1cc(N2CCCCC2)nc(N(CCNc2ccnc3cc(Cl)ccc23)Cc2ccco2)n1,10.7%
18,N#C/C(=C\c1ccc(-c2ccccc2)o1)c1nc(-c2ccco2)cs1,17.6%
19,Oc1cccc2oc(=S)[nH]c12,101%
20,COC(=O)[C@]12CC[C@@H](C)[C@H](C)[C@@H]1C1=CC[C@@H]3[C@@]4(C)C[C@@H](OC(C)=O)[C@H](O)[C@@](C)(COC(C)=O)[C@@H]4[C@H](O)C[C@@]3(C)[C@]1(C)CC2,-78.7% (active)

row,Structure (SMILES),growth
1,C[C@H]1OC(=O)/C=C/[C@@H](O)[C@@H](O)CCCCCCCC[C@@H]1O,101%
2,COc1cc2nc(Cl)nc(Nc3cccc(C(=O)/C=C/c4ccc(Br)cc4)c3)c2cc1OC,31.7%
3,COc1ccc2c(c1)C/C(=C\c1cc(-c3cc(OC)c(OC)c(OC)c3)n[nH]1)C2=O,56.3%
4,CCN1CCN(C(=O)[C@@]2(C)CC[C@]3(C)CC[C@]4(C)C(=CC(=O)[C@@H]5[C@@]6(C)CC[C@H](OC7C[C@@H](O)[C@@H](O)C(C)O7)C(C)(C)[C@@H]6CC[C@]54C)[C@@H]3C2)CC1 (stereo not given in full),24.5%
5,CCc1nnc(NC(=O)c2ccoc2COc2ccccc2)s1,24%
6,COc1cccc(-c2nn(-c3ccccc3)cc2-c2ccnc(NCCCNS(=O)(=O)c3cccc(F)c3)c2)c1,16%
7,COc1ccc(C2(Cl)c3ccccc3N(c3ccccc3)c3ccccc32)cc1,-6.13% (active)
8,Cc1ccc(-c2ccc(Nc3ccccc3)nn2)cc1S(N)(=O)=O,78.1%
9,CC(=O)O[C@H]1CC[C@]2(C)[C@H]3C(=O)C=C4[C@@H]5C[C@](C)(C(=O)N6CCCNCC6)CC[C@]5(C)CC[C@@]4(C)[C@]3(C)CC[C@H]2C1(C)C,-88.7% (active)
10,Cn1cc(-c2nc(-c3c[nH]c4ncccc34)cs2)c2cc(Cl)ccc21,17%
11,CC1(n2nnnc2N2CCCN(c3ncccc3N)CC2)CCC1,95.5%
12,CC(=O)O[C@H]1CC[C@@]2(C)C(=CC[C@@H]3[C@@H]2CC[C@]2(C)C(=O)N(O)C(=O)C[C@@H]32)C1,76%
13,c1ccc(C2Cc3ccccc3C2=NC2CCCCC2)cc1 (stereo not given),86.1%
14,Cc1ccc2c(c1)c1nc3cc(C)c(C)cc3nc1n2CCN(C)C,-6.81% (active)
15,Nc1c(C(=O)Nc2cccc3ccccc23)sc2nc3c(cc12)CCCC3,20.6%
16,Cc1[c-]onc1C.Cc1[c-]onc1C.[Ag].[Ag].[NH-]S(=O)(=O)c1ccc(N=Nc2cc(N=Nc3ccc(S([NH-])(=O)=O)cc3)c3c(NC(=O)C(Cl)Cl)cccc3c2OC(=O)C(Cl)Cl)cc1,35.7%
17,CCCCN1CCCCn2c1nc1c2c(=O)n(C)c(=O)n1C,103%
18,Cc1ccc(NC2CC(=O)N(c3c(C)cc(C)cc3C)C2=O)c(C)c1 (stereo not given),92.9%
19,COc1ccc(/C=C2\N=C(c3ccccc3)N(c3cc(OC)c(OC)cc3C(=O)N3N=C(C)CC3=O)C2=O)cc1,89.7%
20,COc1ccc2c(c1)c(-c1nc(-c3c[nH]c4ncccc34)cs1)cn2C,14.9%
